Structures are written as SMILES. About 83,000 compounds went through this panel and 20% of them were active in at least one assay; those are over-represented in the sample as a whole.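 Method: cells in 96-well plates; compound added at one concentration; 48 h incubation; percent growth measured; values under 10 scored active.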 Values without a mark were called inactive. Calls of active or inactive are those of the source.

The experiment deals with HL-60(TB) leukemia. The experiment is described as follows: NCI-60 one-dose screen, 48 h (100 = growth as untreated, 0 = no growth, -100 = all killed). Conditions: 10 µM unless noted.
As for `CN1C(=O)N(C)C2SC(N/N=C/c3cccs3)=NC21` (centres undefined), the growth is -19.5% (active).

For the molecule `CN1CCN(Cc2ccc(C(=O)Nc3cccc(Nc4ccc5c(O)cccc5n4)c3)cc2C(F)(F)F)CC1`, the growth was -34.1% (active).

For the molecule `Cc1ccc(C2CC(c3ccc(NC(=O)Nc4ccccc4)cc3)=NN2c2ccc(S(C)(=O)=O)cc2)cc1` (centres undefined), the growth is 13.4%.

Consider `O=C(c1cc2cc(OCCCN3CCC3)ccc2[nH]1)N1C[C@@H](CCl)c2c1cc(OCc1ccccc1)c1ccccc21`, for which the growth was -33.7% (active).

As to `Cc1sc(C(NC(=O)OCCn2c([N+](=O)[O-])cnc2C)C(F)(F)Cl)nc1-c1ccc(OC(F)(F)F)cc1` (centres undefined), the growth was -6.23% (active).

Consider `COc1cncc(-c2ccc3ncnc(N4CCc5ccc(Cl)cc54)c3c2)c1`, for which the growth was -33.4% (active).

With `COc1cc(C2CC(c3ccc(S(=O)(=O)NCCNc4nc(N(C)C)nc(N5CCOCC5)n4)cc3)=Nc3c(N)nc(N)nc3N2)cc(OC)c1OC` (centres undefined), the growth was 93.6%.

Consider `CC1=C2C(=C[C@@](C)(CO)[C@@H]2O)/C(=N\N)[C@](C)(O)C12CC2`, for which the growth was -22.1% (active).

`Cc1noc2c(Cc3ccccc3)nn(CC(=O)N/N=C/c3ccc(F)cc3)c(=O)c12`: the growth is 93.2%.

Turning to `Nc1cc(-c2c[nH]c3ccc(Br)cc23)nc2cc(-c3c[nH]c4ccccc34)nn12`, the growth is -15% (active).

Take `COC(=O)/C=C/c1cccc2c1C(=O)NC(C)(c1cc3cc4ccccc4cc3oc1=O)N2` (centres undefined): the growth was 54.7%.

For the molecule `C=C1CCC2C3(C)COC(c4ccccc4)OC3CCC2(C)C1CC(NCc1ccccc1)C1=CCOC1=O` (centres undefined), the growth was 43.6%.

Regarding `CC(=O)Nc1ccc(S(=O)(=O)Nc2ccc(-c3ccc4c(c3)NC(=O)/C4=C\c3ccc[nH]3)cc2)cc1`, the growth was 84.2%.

On to `O=C(CNc1nc(-c2ccccc2)cs1)Nc1ccc([N+](=O)[O-])cc1`, for which the growth was 5.69% (active).

With `CC(=O)c1c2c(c3ccc4c5ccccc5ccc4n13)C(=O)c1ccccc1C2=O`, the growth is 94.2%.

As for `CN(C)c1nc(NCCNS(=O)(=O)c2ccc(C3=Nc4c(N)nc(N)nc4NC(c4ccc(C(F)(F)F)cc4)C3)cc2)nc(N2CCOCC2)n1` (centres undefined), the growth was 6.05% (active).

With `CC(Nc1ncnc2ccc(-c3ccc4oc(N)nc4c3)cc12)c1ccccc1` (centres undefined), the growth is -71.4% (active).

With `Cc1cc2c(cc1Cl)C(=O)/C(=C/c1ccc(F)cc1)O2`, the growth was 101%.

For the molecule `O=c1cc(-c2ccccc2)oc2cc(OCCCNCc3ccccc3)cc(O)c12`, the growth was -46.3% (active).

As for `O=C(c1ccc(Cl)cc1)C(c1c[nH]c2ccccc12)c1c[nH]c2ccccc12`, the growth was -26.2% (active).

As for `COc1cccc(/C=C/c2nc3ccccc3c(=O)n2CC(=O)Nc2ccc(Cl)cc2)c1`, the growth is 115%.

As for `O=C1NC(=O)c2c1c1c3cc(Br)ccc3[nH]c1c1oc3ccc(F)cc3c21`, the growth was 44.6%.

Take `Cc1ccc([C@H]2C(C(=O)c3ccc(Cl)cc3)C3(N[C@@H]2c2ccccc2)C(=O)Nc2ccc(Br)cc23)cc1` (some centres undefined): the growth is 35.1%.

Turning to `O=C(Nc1ccc(OCc2ccc(Cl)cc2)cc1)Nc1ccc(Cl)c(C(F)(F)F)c1`, the growth was 0.65% (active).

`COc1ccc(C(=O)/C=C/c2cc(F)cc(C(F)(F)F)c2)cc1S(N)(=O)=O`: the growth was -4.63% (active).

`CNC(=O)c1cccc(NC(=O)c2ccc3c(c2)nnn3/C(C#N)=C/c2ccccn2)c1`: the growth was -14.7% (active).

In the case of `Cc1cc(=O)oc2cc(OCCCCOc3ccc(/C=C/C(=O)Nc4ccc(F)c(Cl)c4)cc3)ccc12`, the growth is 97.6%.

With `Cc1ccn2c(C(=O)c3ccc(Br)cc3)cc(-c3cc(-c4ccc(N(C)C)cc4)c(C#N)c(N)n3)c2c1`, the growth is 89.5%.

As for `CN1C(=O)C2(C(C#N)=C(c3ccc(Cl)cc3)Nc3c2c(-c2ccccc2)nn3-c2ccccc2)c2ccccc21` (centres undefined), the growth is 50.3%.

As for `O=C(NN1C(=O)/C(=C/C=C/c2ccc([N+](=O)[O-])o2)SC1=S)c1ccccc1O`, the growth was -0.846% (active).

As for `COc1ccc2[nH]c(O)c(N=NC(=O)c3ccc4nc(-c5ccc(Cl)cc5)[nH]c4c3)c2c1`, the growth was 88.5%.

Regarding `COc1ccc(/C=C2\C(=N)N=C(SCc3nc4ccccc4[nH]3)NC2=O)cc1`, the growth is 103%.

As for `OCNc1ccc(-n2cnc3cc(-c4ccc(O)cc4)ccc32)cc1C(F)(F)F`, the growth is -2.45% (active).

`NS(=O)(=O)c1ccc(N=Nc2c(O)n(CC(=O)Nc3ccccc3Br)c3ccccc23)cc1`: the growth is 76.6%.

For the origin of these results see PubChem BioAssay (NCI).
